Screening data: PubChem, National Center for Advancing Translational Sciences (NCATS)
Hits are enriched below; roughly 5.7% of the tested compounds scored in any of these assays.
KB-3-1 cytotox – qHTS assay for MDR1-selective chemotherapeutics: Primary screen using the parental adenocarcinoma cell KB-3-1. KB-3-1 viability, CellTiter-Glo ATP luminescence, 72 h. Potency, µM (doses to about 46.1 µM), most hits filed as cytotoxic. actives 1.4% (n = 400,000). AID 1347075, 2019; also: nearly all actives have a fitted effect of over 60% in size
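Luminescent ATP read-out (CellTiter-Glo) measures survival of drug-naive KB-3-1 cells after 72 h compound exposure at 37 °C. Titration series was screened from lowest to highest concentration, with DMSO vehicle plates as background controls.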
HT1080NT lethal – qHTS for induction of synthetic lethality in tumor cells producing 2HG: qHTS for the HT-1080-NT fibrosarcoma cell line | AID 686970, 2013 | Potency, µM (highest dose often 46.1 µM), hits mostly cytotoxic | HT-1080-NT fibrosarcoma viability, CellTiter-Glo ATP luminescence, 48 h | actives 1.6% (n = 360,000);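 also: NT is the 2HG producing partner of a matched IDH1 knockdown line; nearly all actives have a fitted effect of over 55% in size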
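750 cells/well, RPMI + 5% FBS; 2 h settle, compound pin-transfer, 48 h at 37 degrees C. CellTiter-Glo 10 min RT, luminescence. Normalized to DMSO and media-only wells.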
HT1080 IDH1KD tx – qHTS for induction of synthetic lethality in tumor cells producing 2HG: qHTS for the HT-1080-IDH1KD cell line. HT-1080 IDH1 knockdown viability, ATP luminescence, 48 h. Potency, µM (series often up to 46.1 µM), hits mostly cytotoxic. actives 2% (n = 360,000)
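Luminescent ATP read-out (CellTiter-Glo, 10 min at room temperature) after 48 h compound exposure at 37 °C gave viability of IDH1-knockdown HT-1080 cells. Activity was normalised to DMSO and cell-free wells, then fitted as concentration-response curves.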
KB-V1 MDR tox – qHTS assay for MDR1-selective chemotherapeutics: Primary screen using the drug-selected MDR subline cells KB-V1; KB-V1 MDR cells viability, CellTiter-Glo, 72 h; Potency, µM (doses to about 46.1 µM), usual class: cytotoxic; actives 3.4% (n = 400,000); AID 1347076, 2019; also: nearly all actives have a fitted effect of over 60% in size
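KB-V1 MDR subline cells in DMEM (phenol-red free, 10% FBS) exposed to compounds in qHTS concentration series for 72 h at 37 degrees C. Viability read by CellTiter-Glo luminescence; concentration-effect curves fitted after normalization and correction.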
A number is an active result; [ ] = remark or other dose. Calls follow the shape of the dose curve; as a rule, active = well fitted curve in the direction sought with a large enough effect; inconclusive = small, poorly fitted or top-dose-only effect, or another doubt; inactive = no such curve, though single readings can be large; an effect the other way counts as inactive or inconclusive.

What do the screens show for `CCc1ccc(CC2S/C(=C(\C#N)C(C)=O)NC2=O)cc1` (stereo unspecified)?
KB-3-1 cytotox: inconclusive; HT1080NT lethal: inactive; HT1080 IDH1KD tx: inconclusive; KB-V1 MDR tox: 7.3µM

What do the screens show for `CC(CCc1ccccc1)NC(=O)c1cncc(Br)c1` (stereo unspecified)?
KB-3-1 cytotox: inactive; HT1080NT lethal: inactive; HT1080 IDH1KD tx: inactive; KB-V1 MDR tox: inactive

Results for Cc1ccc(-n2nc3c(c2NC(=O)c2c(-c4ccccc4Cl)noc2C)CS(=O)(=O)C3)c(C)c1 ?
KB-3-1 cytotox: inactive; HT1080NT lethal: inactive; HT1080 IDH1KD tx: inactive; KB-V1 MDR tox: 12µM

How did Cc1ccc(C(C)C)c(OCC(=O)Nc2ccc3c(c2)nc(CN2CCCC2)n3C)c1 do in these assays?
KB-3-1 cytotox: inconclusive; HT1080NT lethal: 16µM; HT1080 IDH1KD tx: 23µM; KB-V1 MDR tox: inactive

What do the screens show for `COc1ccc(Cn2ccc3nc(C)c(C(=O)NCc4ccc(C)cc4)cc3c2=O)cc1`?
KB-3-1 cytotox: 5.17µM; KB-V1 MDR tox: inactive

Results for Brc1cccc(/C=N\n2cnnc2)c1 ?
KB-3-1 cytotox: inactive; HT1080NT lethal: inactive; HT1080 IDH1KD tx: inactive; KB-V1 MDR tox: inconclusive

What do the screens show for `Cc1ccc(C)c(NC(=O)c2cc(=O)c3cc(C)cc(C)c3o2)c1`?
KB-3-1 cytotox: inactive; KB-V1 MDR tox: inactive

What do the screens show for `CN(Cc1ccccc1)C(=O)c1cc(-c2ccc(Br)cc2)on1`?
KB-3-1 cytotox: inconclusive; HT1080NT lethal: inactive; HT1080 IDH1KD tx: inactive; KB-V1 MDR tox: 15µM

How did O=C(NCCCN1CCN(c2ccc(F)cc2)CC1)c1cc2c(Cl)nc3ccccc3c2s1 do in these assays?
KB-3-1 cytotox: inactive; KB-V1 MDR tox: inactive

Results for Cc1[nH]c2ccccc2c1CC#N ?
KB-3-1 cytotox: inactive; HT1080NT lethal: inactive; HT1080 IDH1KD tx: inactive; KB-V1 MDR tox: inactive

Results for COC(=O)[C@]12CCCCC=C1N(Cc1ccc3c(c1)OCO3)C(=O)[C@H](CC(=O)NCc1ccccc1)C2 ?
KB-3-1 cytotox: inactive; HT1080NT lethal: inactive; HT1080 IDH1KD tx: inactive; KB-V1 MDR tox: inconclusive

What do the screens show for `CCOc1ccccc1OCC(=O)Nc1ccc(S(=O)(=O)Nc2nc(C)cc(C)n2)cc1`?
KB-3-1 cytotox: inactive; HT1080NT lethal: inactive; HT1080 IDH1KD tx: inactive; KB-V1 MDR tox: 18.4µM

What do the screens show for `Cc1ccc(S(=O)(=O)c2cc3c(=O)n4ccccc4nc3n(CC3CCCO3)c2=N)cc1C` (stereo unspecified)?
KB-3-1 cytotox: inactive; HT1080NT lethal: inconclusive; HT1080 IDH1KD tx: inconclusive; KB-V1 MDR tox: 4.61µM

Results for CCCCOc1ccc(Br)cc1CSC(=N)N ?
KB-3-1 cytotox: 23.1µM; HT1080NT lethal: 23.1µM; HT1080 IDH1KD tx: 18.4µM; KB-V1 MDR tox: 8.2µM

What do the screens show for `O=C1c2c(-c3ccc(Br)cc3)noc2CCN1Cc1cn(-c2ccccc2)nn1`?
KB-3-1 cytotox: inconclusive; HT1080NT lethal: inconclusive; HT1080 IDH1KD tx: inactive; KB-V1 MDR tox: inconclusive

Results for CC[n+]1c(/C=C2/C=C(C)CC(C)(C)C2)sc2ccc(OC)cc21 ?
KB-3-1 cytotox: 21µM; HT1080NT lethal: 21µM; HT1080 IDH1KD tx: inconclusive; KB-V1 MDR tox: inactive

Results for O=C(NCCc1nc2ccccc2n1CCOc1cccc2ccccc12)C1CCCCC1 ?
KB-3-1 cytotox: inactive; KB-V1 MDR tox: inactive

How did C=CCn1c(SCC(=O)NCc2ccccc2)nnc1C1CCCCC1 do in these assays?
KB-3-1 cytotox: inactive; HT1080NT lethal: inactive; HT1080 IDH1KD tx: inactive; KB-V1 MDR tox: inconclusive

What do the screens show for `CCOC(=O)c1sc(NC(=O)CSc2nc3ccccc3o2)c(C(=O)OCC)c1C`?
KB-3-1 cytotox: inactive; HT1080NT lethal: inactive; HT1080 IDH1KD tx: inactive; KB-V1 MDR tox: inactive

Results for COc1cc(NC(=O)c2cc(-c3cccc(O)c3)on2)cc(OC)c1OC ?
KB-3-1 cytotox: 11.6µM; HT1080NT lethal: inconclusive; HT1080 IDH1KD tx: inconclusive; KB-V1 MDR tox: inactive

Results for Cc1ccc(/C=C2\CCC3=C2OC(N)=C(C#N)C3c2ccc(C)cc2)cc1 (stereo unspecified) ?
KB-3-1 cytotox: inactive; HT1080NT lethal: inactive; HT1080 IDH1KD tx: inactive; KB-V1 MDR tox: inactive

What do the screens show for `CCCCCc1cc(=O)oc2c(C(CCN3CCCCC3)c3ccc4c(c3)OCO4)c(OC)cc(OC)c12` (stereo unspecified)?
KB-3-1 cytotox: inactive; HT1080NT lethal: inconclusive; HT1080 IDH1KD tx: inconclusive; KB-V1 MDR tox: inactive

Results for CC(C)[C@@H]1CC[C@@H](C)C[C@H]1OC(=O)C[n+]1cc(-c2ccc(Cl)cc2)n2c1CCCCC2 ?
KB-3-1 cytotox: inconclusive; HT1080NT lethal: 6.5µM; HT1080 IDH1KD tx: 7.3µM; KB-V1 MDR tox: inactive

Results for CSc1nc(C)c2c(n1)N(c1ccc(F)cc1)CC2 ?
KB-3-1 cytotox: inactive; HT1080NT lethal: inactive; HT1080 IDH1KD tx: inactive; KB-V1 MDR tox: inactive

How did CC[n+]1c(/C=C2\C=C(C)CC(C)C2)sc2ccccc21 (stereo unspecified) do in these assays?
KB-3-1 cytotox: inactive; HT1080NT lethal: inconclusive; HT1080 IDH1KD tx: inconclusive; KB-V1 MDR tox: inactive

What do the screens show for `Cc1nc(N2CCN(C)CC2)c2c(C)c(C(=O)Nc3ccc(C)c(F)c3)sc2n1`?
KB-3-1 cytotox: inactive; HT1080NT lethal: inactive[9.24 µM]; HT1080 IDH1KD tx: 14.1µM; KB-V1 MDR tox: inactive

Results for C=CCOC(=O)C1=C(C)NC(SCC)=C(C#N)C1c1ccc(Cl)cc1 (stereo unspecified) ?
KB-3-1 cytotox: inconclusive; HT1080NT lethal: 9.2µM; HT1080 IDH1KD tx: 8.2µM; KB-V1 MDR tox: 23µM

What do the screens show for `Cc1cc(CN2CCN(CC(=O)Nc3cc(C(F)(F)F)ccc3-n3cncn3)CC2)no1`?
KB-3-1 cytotox: inactive; HT1080NT lethal: inactive; HT1080 IDH1KD tx: inactive; KB-V1 MDR tox: 23.1µM

What do the screens show for `COc1ccc(-c2cc(C(F)(F)F)nc(SCC(=O)NCCc3ccc(OC)c(OC)c3)n2)cc1`?
KB-3-1 cytotox: inactive; KB-V1 MDR tox: inactive

How did CCOC(=O)c1ccccc1NC(=O)CN(c1ccccc1)S(=O)(=O)c1ccc(OCC)cc1 do in these assays?
KB-3-1 cytotox: inactive; KB-V1 MDR tox: inactive

Results for CCOc1ccc(NC(=O)Cn2c(=O)n(-c3ccccc3)c(=O)c3ccc(C(=O)NCc4ccc5c(c4)OCO5)cc32)cc1 ?
KB-3-1 cytotox: inactive; KB-V1 MDR tox: inconclusive

What do the screens show for `Cc1oc(-c2ccc3c(c2)OCCO3)cc1C(=O)NCC(=O)O`?
KB-3-1 cytotox: inactive; HT1080NT lethal: inactive; HT1080 IDH1KD tx: inactive; KB-V1 MDR tox: inactive

Results for COc1cc(-c2nc(Cn3nnc(C(=O)Nc4ccccc4)c3C)c(C)o2)cc(OC)c1OC ?
KB-3-1 cytotox: inactive; KB-V1 MDR tox: inactive

How did c1ccc(CCNc2nc3ccccc3s2)cc1 do in these assays?
KB-3-1 cytotox: inactive; HT1080NT lethal: inconclusive; HT1080 IDH1KD tx: inconclusive; KB-V1 MDR tox: 18µM

How did CCOC(=O)c1c(C)n(S(=O)(=O)c2ccc(C)cc2)c2ccc(NS(=O)(=O)c3ccc(C)cc3)cc12 do in these assays?
KB-3-1 cytotox: inactive; KB-V1 MDR tox: inconclusive

How did O=C(Cn1c(-c2ccccc2)c[n+]2ccsc12)c1ccc([N+](=O)[O-])cc1 do in these assays?
KB-3-1 cytotox: 20.6µM; HT1080NT lethal: inconclusive; HT1080 IDH1KD tx: inconclusive; KB-V1 MDR tox: inactive
